For orientation: AC50 means the concentration giving half of the maximal activity seen.

Records with an inconclusive call do not appear. Calls of active or inactive are those of the source. Rule for the calls, unless noted: active = hit-call score of the fitted dose curve at least 0.9, where 1 is the maximum; inconclusive = response in the unintended direction; inactive = score below 0.9.

Experimental findings from PubChem BioAssay (EPA / NIEHS) are described below.

The target of experiment [1] is PGR (gene 5241) (UniProt P06401). Kind of experiment: TOX21_PR_BLA_Followup_Antagonist_ratio: Tox21 HEK293 Progesterone Receptor (PR) Antagonism Beta-lactamase Follow-Up Assay, Ratio (AID 2283934). The gist of the method:
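PR-UAS-bla HEK293T cells, 3,000/well in 2% charcoal-stripped FBS, given compound plus 1nM R5020 agonist for 16 hr at 37C. Beta-lactamase FRET substrate 2 hours, ratio cleaved/uncleaved fluorescence; viability by CellTiter-Glo in same wells.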

Experiment [2] can be described thus: TOX21_PR_BLA_Followup_Agonist_viability: Viability Assessment in the Tox21 HEK293 Progesterone Receptor (PR) Agonism Beta-lactamase Follow-Up Assay (AID 2283935).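 Note: signal loss means lower viability so actives are cytotoxic.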 The procedure, abridged:
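PR-UAS-bla HEK293T cells in 2% charcoal-stripped FBS medium, plated 6 hr before compound addition, exposed 16 hr at 37C. Viability read by CellTiter-Glo ATP luminescence after 30 min at room temperature, in the same wells as the beta-lactamase readout.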

Experiment [3] can be described thus: TOX21_PR_BLA_Followup_Antagonist_viability: Viability Assessment in the Tox21 HEK293 Progesterone Receptor (PR) Antagonism Beta-lactamase Follow-Up Assay (AID 2283936).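 Note: hits lower the luminescence signal meaning cytotoxicity.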 The procedure, abridged: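 PR-UAS-bla HEK293T cells (3,000/well, 2% charcoal-stripped FBS) given compound plus R5020 agonist, 16 h at 37C. CellTiter-Glo added after bla read, 30 min at room temperature; luminescence loss indicates cytotoxicity.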

Experiment [4] has as its target PGR (gene 5241) (UniProt P06401). Kind of experiment: TOX21_PR_LUC_Followup_Antagonist: Tox21 HEK293 Progesterone Receptor (PR) Antagonism Luciferase Follow-Up Assay (AID 2283938).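 Note: curve fitted upward as signal gain over DMSO baseline despite antagonist label.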 The gist of the method:
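Luciferase reporter in HEK293-PR-A-luc cells: 16 h compound treatment at 37C, ONE-Glo luminescence detection, DMSO as negative control and baseline.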

Experiment [5] in a line: TOX21_PR_LUC_Followup_Antagonist_viability: Viability Assessment in the Tox21 HEK293 Progesterone Receptor (PR) Antagonism Luciferase Follow-Up Assay (AID 2283940). The procedure, abridged:
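HEK293-PR-A-luc cells kept in charcoal-stripped FBS medium were plated 5 h before compound addition, then exposed 16 h at 37C; viability read as cellular ATP by luciferase luminescence, loss of signal indicating cytotoxicity.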

Experiment [6] can be described thus: TOX21_PR_LUC_Followup_Agonist_viability: Viability Assessment in the Tox21 HEK293 Progesterone Receptor (PR) Agonism Luciferase Follow-Up Assay (AID 2283941).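 Note: loss of signal means cytotoxicity so actives lower viability.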 The procedure, abridged:
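HEK293-PR-A-luc cells, kept in 10% charcoal-stripped FBS medium, were treated with compounds for 16 h at 37C. Viability read as cellular ATP by luciferase-coupled luminescence; loss of signal indicates cytotoxicity.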

The target in experiment [7] is T1, Thyroid hormone receptor alpha (Rattus norvegicus) + Thyroid hormone receptor beta (Rattus norvegicus) (UniProt P18113+P63059). The experiment in a line: TOX21_TR_LUC_GH3_Antagonist_Followup: Tox21 GH3 Thyroid Hormone Receptor Antagonism Luciferase Follow-Up Assay (AID 2283942). The gist of the method:
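Confirmatory qHTS, antagonist mode: T3 (1.0 nM final) + test cpd, 15 conc, 92 uM–5nM final, GH3 rat pituitary line, 24 h, 37C. Luc reporter, RLU vs DMSO.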

In experiment [8] the target is THRA (gene 7067) (UniProt P10827). Kind of experiment: TOX21_TRA_COA_Antagonist_Followup_ratio: Tox21 Thyroid Hormone Receptor alpha Antagonism through Coactivator Recruitment Follow-Up Assay, Ratio (AID 2283953). The procedure, abridged: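 520:495 nm emission ratio (excitation 340 nm) reports fluorescein-SRC-2 peptide recruitment to GST-TRα LBD by TR-FRET with Tb anti-GST antibody. Values were normalized to DMSO (0%) and T3 control wells (100%); loss of signal indicated antagonism.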
THRA (gene 7067), sequence (P10827 whole entry, looked up, the tested form may be a part): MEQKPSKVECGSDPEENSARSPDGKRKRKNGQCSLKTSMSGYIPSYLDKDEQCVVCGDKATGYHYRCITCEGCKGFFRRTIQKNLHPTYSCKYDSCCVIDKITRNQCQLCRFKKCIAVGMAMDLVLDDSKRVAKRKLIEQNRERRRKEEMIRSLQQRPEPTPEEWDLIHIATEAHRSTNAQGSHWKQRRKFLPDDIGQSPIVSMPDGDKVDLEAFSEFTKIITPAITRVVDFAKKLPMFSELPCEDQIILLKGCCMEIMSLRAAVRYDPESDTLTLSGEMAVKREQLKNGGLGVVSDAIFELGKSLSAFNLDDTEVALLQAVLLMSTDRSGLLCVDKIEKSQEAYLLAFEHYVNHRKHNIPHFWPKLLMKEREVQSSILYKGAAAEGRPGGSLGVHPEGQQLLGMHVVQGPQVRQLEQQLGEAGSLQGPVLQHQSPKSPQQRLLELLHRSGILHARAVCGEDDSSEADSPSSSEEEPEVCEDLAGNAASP

The target in experiment [9] is THRB (gene 7068) (UniProt P10828). Kind of experiment: TOX21_TRB_BLA_Antagonist_Followup_ratio: Tox21 Thyroid Hormone Receptor beta Antagonism Beta-lactamase (BLA) Follow-Up Assay, Ratio (AID 2283958). The gist of the method: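 HEK293T cells with a GAL4-TRb LBD fusion and UAS-bla reporter, 3,000 cells/well in phenol red-free DMEM with 2% charcoal-stripped FBS. Exposed 18 h at 37C to 11 concentrations in triplicate; CCF4 460:530 nm ratio after 2 h, DMSO-referenced.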
THRB (gene 7068), sequence (P10828 whole entry, looked up, the tested form may be a part): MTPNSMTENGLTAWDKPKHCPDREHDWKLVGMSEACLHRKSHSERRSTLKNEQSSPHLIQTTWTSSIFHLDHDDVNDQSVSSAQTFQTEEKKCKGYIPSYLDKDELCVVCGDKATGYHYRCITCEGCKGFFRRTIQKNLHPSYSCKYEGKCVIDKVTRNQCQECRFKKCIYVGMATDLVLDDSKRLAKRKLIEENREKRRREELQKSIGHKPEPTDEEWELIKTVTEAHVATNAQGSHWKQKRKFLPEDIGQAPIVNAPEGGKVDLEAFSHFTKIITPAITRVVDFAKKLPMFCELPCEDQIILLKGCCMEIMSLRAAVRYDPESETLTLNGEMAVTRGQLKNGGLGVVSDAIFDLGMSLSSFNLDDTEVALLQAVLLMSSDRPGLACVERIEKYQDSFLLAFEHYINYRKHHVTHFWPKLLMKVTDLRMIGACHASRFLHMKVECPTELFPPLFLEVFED

Experiment [10] in a line: TOX21_TRB_BLA_Antagonist_Followup_viability: Viability Assessment in the Tox21 Thyroid Hormone Receptor beta Antagonism Beta-lactamase (BLA) Follow-Up Assay (AID 2283961). The gist of the method: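 In the same wells as the reporter read, cell health was gauged by CellTiter-Glo ATP luminescence, with signal loss indicating reduced viability. Cells had been exposed to test compounds for 18 h.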

Experiment [11] concerns the target THRB (gene 7068) (UniProt P10828). Kind of experiment: TOX21_TRB_COA_Antagonist_Followup_ratio: Tox21 Thyroid Hormone Receptor beta Antagonism through Coactivator Recruitment Follow-Up Assay, Ratio (AID 2283967). The procedure, abridged:
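Test compound was incubated with 5.0 nM GST-TRβ LBD in 0.10% BSA. Then 200 nM fluorescein-SRC-2 peptide and 2 nM terbium anti-GST antibody were added. TR-FRET (520:495 nm) was measured and normalized to DMSO and T3 controls.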

The target in experiment [12] is Retinoic acid receptor RXR-alpha (Homo sapiens) (UniProt P19793). Kind of experiment: TOX21_TR_RXR_BLA_Antagonist_Followup_ratio: Tox21 Thyroid Hormone Receptor beta Retinoid X Receptor alpha (RXRa) Antagonism Beta-lactamase (BLA) Follow-Up Assay, Ratio (AID 2283972). The procedure, abridged:
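Compounds were tested in triplicate at 11 concentrations on RXRa-bla HEK293T cells for 16 h. Substrate cleavage ratio, normalized to DMSO, gave the endpoint.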

Experiment [13] is described as follows: CEETOX_H295R_PROG_noMTC: CeeTox H295R High-throughput Steroidogenesis Assay for Progesterone (PROG), maximum tolerated concentration (MTC) filtered results only (AID 2283920; active = hit-call score of the fitted dose curve at least 0.9, where 1 is the maximum; inactive = score below 0.9). The following applies: actives raise or lower the signal. The gist of the method: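 H295R cells; forskolin 10 uM x 48 h prestim; test cpd 48 h, 0.1% DMSO final; media progesterone via LC-MS/MS; bidirectional fit vs DMSO; no MTT-based MTC filter applied.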

Experiment [14] is described as follows: CEETOX_H295R_TESTO_noMTC: CeeTox H295R High-throughput Steroidogenesis Assay for Testosterone (TESTO), maximum tolerated concentration (MTC) filtered results only (AID 2283924; active = hit-call score of the fitted dose curve at least 0.9, where 1 is the maximum; inactive = score below 0.9). The note with it: actives raise or lower the signal. The procedure, abridged: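 H295R cells prestimulated 48 h with 10 uM forskolin, then exposed 48 h to chemicals in 0.1% DMSO final. Testosterone in medium quantified by MTBE extraction and HPLC-MS/MS; bidirectional fit versus DMSO, concentrations […] filtered by MTT-based maximum tolerated concentration.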

The target of experiment [15] is T1, Thyroid hormone receptor alpha (Rattus norvegicus) + Thyroid hormone receptor beta (Rattus norvegicus). Kind of experiment: TOX21_TR_LUC_GH3_Agonist_Followup: Tox21 GH3 Thyroid Hormone Receptor Agonism Luciferase Follow-Up Assay (AID 2283939). The procedure, abridged: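 Rat GH3 cells (1,500/well) in serum-free assay medium, treated with 15-point series, 92 uM to 5 nM final, for 24 h at 37C. Luciferase via ONE-Glo luminescence; gain of signal fitted against DMSO, T3 positive control.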

Experiment [16] has as its target THRA (gene 7067) (UniProt P10827). The experiment in a line: TOX21_TRA_COA_Agonist_Followup_ratio: Tox21 Thyroid Hormone Receptor alpha Agonism through Coactivator Recruitment Follow-Up Assay, Ratio (AID 2283948; active = hit-call score of the fitted dose curve at least 0.9, where 1 is the maximum; inactive = score below 0.9). The gist of the method:
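Agonist-mode biochemical TR-FRET with TRα LBD and SRC-2 coactivator peptide; activity expressed as percent of T3 response over DMSO baseline.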

The target of experiment [17] is THRB (gene 7068) (UniProt P10828). Kind of experiment: TOX21_TRB_COA_Agonist_Followup_ratio: Tox21 Thyroid Hormone Receptor beta Agonism through Coactivator Recruitment Follow-Up Assay, Ratio (AID 2283963; active = hit-call score of the fitted dose curve at least 0.9, where 1 is the maximum; inactive = score below 0.9). The gist of the method:
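First, the GST-fused TRβ ligand-binding domain (5.0 nM) was incubated with test compound in 0.10% BSA. Next, fluorescein-tagged SRC-2 peptide (200 nM) and terbium anti-GST antibody (2 nM) were added. Finally, TR-FRET emission ratios were normalized against DMSO and T3 controls.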

Experiment [18] addresses Retinoic acid receptor RXR-alpha (Homo sapiens) (UniProt P19793). The experiment in a line: TOX21_TR_RXR_BLA_Agonist_Followup_ratio: Tox21 Thyroid Hormone Receptor beta Retinoid X Receptor alpha (RXRa) Agonism Beta-lactamase (BLA) Follow-Up Assay, Ratio (AID 2283968). The procedure, abridged:
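RXRa-UAS-bla HEK293T cells, 5 h attachment at 37C/5% CO2, then 11 concentrations in triplicate for 16 h; 9-cis retinoic acid positive control. FRET-B/GCCF4-AM substrate 2 h at room temperature; 460:530 nm ratio, fitted for gain versus DMSO.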

A short description of experiment [19]: TOX21_TR_RXR_BLA_Agonist_Followup_viability: Viability Assessment in the Tox21 Thyroid Hormone Receptor beta Retinoid X Receptor alpha (RXRa) Agonism Beta-lactamase (BLA) Follow-Up Assay (AID 2283970). The gist of the method: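 RXRa-UAS-bla HEK293T cells, 2,500/well in phenol red-free DMEM with 2% charcoal-stripped FBS, dosed for 16 h at 37C. Viability measured by CellTiter-Glo ATP luminescence; fitted bidirectionally against DMSO baseline, loss of signal indicating cytotoxicity.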

The nature of experiment [20]: CCTE_Harrill_HTTr_Viability_DMEM_6hr: (Pilot) CCTE's 6-hour Cell Viability Assessment for the High-Throughput Transcriptomics (HTTr) Platform, in MCF-7 cells cultured in DMEM + 10% fetal bovine serum, Harrill Lab (AID 2283973; active = hit-call score of the fitted dose curve at least 0.9, where 1 is the maximum; inactive = score below 0.9). The procedure, abridged: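 MCF-7 cells in DMEM + 10% FBS, eight-point dilution series, 6 h exposure. Membrane integrity by propidium iodide exclusion with high-content imaging; bidirectional fit versus DMSO.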

PGR (gene 5241), sequence (P06401 whole entry, looked up): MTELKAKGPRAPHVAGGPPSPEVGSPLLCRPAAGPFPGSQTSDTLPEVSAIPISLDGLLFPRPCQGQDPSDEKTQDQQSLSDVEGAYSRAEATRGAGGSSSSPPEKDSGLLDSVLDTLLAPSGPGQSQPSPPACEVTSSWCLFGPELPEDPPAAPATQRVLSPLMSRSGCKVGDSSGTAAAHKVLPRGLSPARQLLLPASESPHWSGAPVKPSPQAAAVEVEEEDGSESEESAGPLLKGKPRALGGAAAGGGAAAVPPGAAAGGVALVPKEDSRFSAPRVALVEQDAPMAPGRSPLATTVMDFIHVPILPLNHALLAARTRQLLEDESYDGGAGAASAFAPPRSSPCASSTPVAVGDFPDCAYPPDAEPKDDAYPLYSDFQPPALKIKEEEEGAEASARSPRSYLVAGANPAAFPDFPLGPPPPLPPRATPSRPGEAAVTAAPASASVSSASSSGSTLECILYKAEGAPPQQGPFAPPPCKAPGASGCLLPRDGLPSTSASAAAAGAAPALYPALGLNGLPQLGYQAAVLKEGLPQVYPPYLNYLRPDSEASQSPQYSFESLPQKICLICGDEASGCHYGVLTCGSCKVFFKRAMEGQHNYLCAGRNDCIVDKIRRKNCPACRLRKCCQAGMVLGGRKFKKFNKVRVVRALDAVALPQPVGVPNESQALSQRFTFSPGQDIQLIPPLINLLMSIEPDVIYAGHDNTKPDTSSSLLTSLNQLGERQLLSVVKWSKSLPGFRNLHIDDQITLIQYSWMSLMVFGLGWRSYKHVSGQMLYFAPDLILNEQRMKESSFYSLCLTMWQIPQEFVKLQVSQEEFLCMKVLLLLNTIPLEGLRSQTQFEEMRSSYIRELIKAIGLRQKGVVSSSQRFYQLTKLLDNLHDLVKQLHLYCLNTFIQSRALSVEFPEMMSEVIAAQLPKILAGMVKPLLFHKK
Retinoic acid receptor RXR-alpha (Homo sapiens), sequence (P19793 whole entry, looked up): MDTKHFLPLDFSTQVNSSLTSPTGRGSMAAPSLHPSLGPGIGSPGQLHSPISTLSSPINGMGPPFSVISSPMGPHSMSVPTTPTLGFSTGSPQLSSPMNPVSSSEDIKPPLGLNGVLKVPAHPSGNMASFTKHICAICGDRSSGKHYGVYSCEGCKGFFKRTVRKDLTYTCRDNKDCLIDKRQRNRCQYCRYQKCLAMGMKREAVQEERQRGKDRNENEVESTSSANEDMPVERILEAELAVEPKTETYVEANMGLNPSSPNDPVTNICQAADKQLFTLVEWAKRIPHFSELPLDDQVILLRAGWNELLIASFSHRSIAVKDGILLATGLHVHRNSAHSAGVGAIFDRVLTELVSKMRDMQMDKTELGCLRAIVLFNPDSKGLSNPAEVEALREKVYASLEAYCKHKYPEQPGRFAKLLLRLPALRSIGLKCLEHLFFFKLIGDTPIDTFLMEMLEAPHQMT
T1 sequence (P63059 whole entry, looked up): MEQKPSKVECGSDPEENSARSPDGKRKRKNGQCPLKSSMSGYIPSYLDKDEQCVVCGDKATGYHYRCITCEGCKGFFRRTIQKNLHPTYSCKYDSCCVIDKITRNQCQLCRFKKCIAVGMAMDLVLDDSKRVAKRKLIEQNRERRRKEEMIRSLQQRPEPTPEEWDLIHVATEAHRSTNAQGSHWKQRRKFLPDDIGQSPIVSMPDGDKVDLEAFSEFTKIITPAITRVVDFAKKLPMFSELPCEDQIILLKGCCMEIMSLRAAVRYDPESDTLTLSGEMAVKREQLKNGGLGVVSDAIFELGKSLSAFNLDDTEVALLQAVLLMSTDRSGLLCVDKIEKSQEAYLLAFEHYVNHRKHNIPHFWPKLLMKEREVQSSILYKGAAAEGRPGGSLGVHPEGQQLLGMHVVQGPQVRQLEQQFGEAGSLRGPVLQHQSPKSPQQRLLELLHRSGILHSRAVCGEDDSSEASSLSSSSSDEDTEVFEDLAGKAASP
T1 sequence (P18113 whole entry, looked up): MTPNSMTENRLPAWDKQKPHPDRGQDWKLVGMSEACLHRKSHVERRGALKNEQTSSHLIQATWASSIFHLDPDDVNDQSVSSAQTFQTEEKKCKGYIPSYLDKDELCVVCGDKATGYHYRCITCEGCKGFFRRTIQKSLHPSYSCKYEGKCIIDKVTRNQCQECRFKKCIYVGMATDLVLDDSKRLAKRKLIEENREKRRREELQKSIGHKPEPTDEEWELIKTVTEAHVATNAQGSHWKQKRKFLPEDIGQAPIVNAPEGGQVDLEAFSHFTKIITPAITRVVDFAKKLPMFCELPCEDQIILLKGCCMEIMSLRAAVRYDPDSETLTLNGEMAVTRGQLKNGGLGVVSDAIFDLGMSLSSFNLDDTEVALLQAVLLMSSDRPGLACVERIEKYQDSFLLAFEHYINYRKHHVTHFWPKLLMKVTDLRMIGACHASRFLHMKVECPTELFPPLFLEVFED

Take `CC(C)c1cccc(C(C)C)c1N1C(=O)c2ccc(O)cc2C1=O`: the AC50 with PGR (gene 5241) [1] is 15.7 µM (active); in the experiment with PGR (gene 5241) [4] it was 17.3 µM (active); in the experiment with THRB (gene 7068) [9] it was 8.53 µM (active). Besides, the call (in [2]; in experiment [3]; in experiment [5]; in experiment [6]; in experiment [7]; in the experiment with THRA (gene 7067) [8]) was inactive. Also, the outcome (in experiment [10]; in the experiment with THRB (gene 7068) [11]; in experiment [12]) was inactive.

With `O=P(OC(CCl)CCl)(OC(CCl)CCl)OC(CCl)CCl`, the figures for the AC50 with PGR (gene 5241) [1] and in the experiment with PGR (gene 5241) [4] were 18.2 µM (active) and 46.1 µM (active), respectively. Besides, the compound was called inactive in experiment [2], in experiment [3], in [5] and in experiment [6].

Take `CCCCC(CC)COC(=O)c1ccc(C(=O)OCC(CC)CCCC)cc1` (stereo not given): the compound was called inactive in experiment [13] and in [14].

Take `CC(C)=CCC/C(C)=C\CO`: the call (in [13]; in experiment [14]; in experiment [15]; with THRA (gene 7067) [16]; in the experiment with THRB (gene 7068) [17]; in experiment [18]) was inactive. For the same compound, in experiment [19], the outcome was inactive.

For `CC[C@H](C)C(=O)O[C@H]1C[C@@H](C)C=C2C=C[C@H](C)[C@H](CC[C@@H]3C[C@@H](O)CC(=O)O3)[C@H]21`, the outcome in experiment [20] was inactive.

For the compound `O=C(NS(=O)(=O)/C=C/c1ccccc1)c1ccc(F)cc1Cl`, the result in experiment [13] was inactive.

In the case of `CCC(C)(C)C(=O)O[C@H]1C[C@@H](C)C=C2C=C[C@H](C)[C@H](CC[C@@H]3C[C@@H](O)CC(=O)O3)[C@H]21`, in experiment [20], the outcome was inactive.
